aSyn yeast inh: qHTS of alpha-syn Inhibitors | Yeast expressing alpha-synuclein, growth rescue, BacTiter-Glo, 24 h | Potency, µM (series often up to 46.1 µM), actives largely listed as activators | AID 652106, 2013 | actives 0.14% (n = 370,000); further: nearly all actives have a fitted effect of over 65% in size
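Galactose-induced alpha-syn yeast (OD600=0.02, raffinose-pregrown) + pinned cpd, 24 hr, 30 deg C; growth by BacTiter-Glo luminescence. Growth restoration scores as activation.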
FUS suppressor: qHTS for Suppressors of FUS Proteinopathy: Primary screen using FUS-linked yeast assay; AID 1347120, 2019; actives 0.24% (n = 390,000); Potency, µM (doses to about 76.6 µM), actives largely listed as activators; S. cerevisiae FUS-expressing, growth rescue, OD600, 24 h; further: nearly all actives have a fitted effect of over 55% in size
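Yeast FUS proteinopathy model; galactose-induced FUS (2%), starting OD 0.005. Cpds in dilution series, 24hr, 30C, 99% humidity. Abs 600 nm growth. Pos ctrl CP55940 (top 92uM final); neg ctrl DMSO.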
TDP-43 yeast inh: qHTS of TDP-43 Inhibitors; TDP-43 expressing yeast growth rescue, BacTiter-Glo, 24 h; Potency, µM (titrated, usually from 46.1 µM), actives largely listed as activators; actives 1.8% (n = 410,000); AID 652104, 2013; further: nearly all actives have a fitted effect of over 50% in size
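Galactose-induced TDP-43 yeast, OD600=0.02, compound pinned; 24 hr, 30 deg C; BacTiter-Glo luminescence for growth. Inhibitors of TDP-43 toxicity read as activators.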
Abeta yeast res: qHTS for compounds that reverse cellular toxicity of Amyloid beta (A-beta) peptide in yeast: Primary Screen; yeast expressing A-beta42, growth rescue, OD600, 48 h; response scale: 0% DMSO, 100% iron-clioquinol control; Potency, µM (titrated, usually from 46.1 µM), most hits filed as activators; actives 0.063% (n = 410,000); further: nearly all actives have a fitted effect of over 55% in size
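Yeast growth medium received pinned compounds, then yeast cells expressing toxic A-beta were added; plates incubated at 30 C for 48 hr. Growth read as absorbance at 600 nm, normalized to DMSO and equimolar FeCl3 plus clioquinol controls.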
Each line names hits and unclear results; the compound was inactive in the other large screens. Sampled rows, rich in hits. Any-hit rate of the full collection: about 2.1%. The call rests on the fitted dose curve; in most records, active means well fitted curve in the direction sought with a large enough effect; inconclusive means small, poorly fitted or top-dose-only effect, or another doubt; inactive means no such curve, though single readings can be large; an effect the other way counts as inactive or inconclusive.

Cc1cccc(N2C(=O)C(O)=C(C(=O)c3cccs3)C2c2ccc(C(C)C)cc2)n1 (configuration not stated)	TDP-43 yeast inh 28µM
COc1cccc(/C(=N/O)C2CC2c2ccc(Cl)cc2)c1 (configuration not stated)	TDP-43 yeast inh 16µM
O=C1CC(c2ccc3c(c2)OCCO3)Oc2ccccc21 (configuration not stated)	TDP-43 yeast inh 14.1µM
CCN(CC)C(=O)CSCc1cnn(-c2ccccc2)c1-n1cccc1	TDP-43 yeast inh 18µM
CCCCCCSc1cc(-c2nc3cnccn3c2NCCCC)ccc1OC	FUS suppressor inconclusive
COc1ccc([C@H]2/C=C\CN(C(=O)CC(C)(C)C)[C@@H](C)C(=O)N2Cc2ccc(F)cc2)cc1	TDP-43 yeast inh 35µM
S=C(NCc1ccccn1)Nc1ccc(Br)cc1Cl	TDP-43 yeast inh 12.6µM, Abeta yeast res inconclusive
Cc1cccc(CNC(=S)OCCN2CCCC23CCC(c2ccccc2)CC3)c1 (configuration not stated)	none (no result: aSyn yeast inh, TDP-43 yeast inh, Abeta yeast res)
Cc1ccc(C)c(S(=O)(=O)Nc2ccc(O)cc2)c1	none
COc1ccc(OC)c(CNS(=O)(=O)c2ccc(-c3cc(C(F)(F)F)on3)s2)c1	none (no result: aSyn yeast inh)
CCOc1ccc(-c2cn3c(n2)sc2cc(C(=O)NCCCc4ccccc4)ccc23)cc1	none (no result: aSyn yeast inh)
Cc1cccc(OCC(=O)N2CCN(c3nnc(-c4ccccc4)c4ccccc34)CC2)c1	TDP-43 yeast inh 25µM, Abeta yeast res inconclusive
CCCC(=O)Nc1cc(C(=O)NCc2ccccc2)ccc1S(=O)(=O)c1ccc(Cl)cc1	TDP-43 yeast inh inconclusive (no result: aSyn yeast inh)
CCCCCCCc1n[nH]c(=S)n1Cc1ccccc1	TDP-43 yeast inh 16µM, Abeta yeast res inconclusive
O=c1c2ccccc2nnn1CSc1ccc2c(c1)OCCO2	aSyn yeast inh inconclusive, TDP-43 yeast inh 11µM
Cn1c(CNC(=O)CSc2n[nH]c(-c3ccccc3Cl)n2)nc2ccccc21	none (no result: aSyn yeast inh)
COC(=O)c1scc(-c2ccc(C)cc2)c1S(=O)(=O)N1CCN(c2ccc(F)cc2)CC1	TDP-43 yeast inh inconclusive (no result: aSyn yeast inh)
CCCOc1cccc(C2c3c(oc4ccccc4c3=O)C(=O)N2c2nncs2)c1 (configuration not stated)	none (no result: aSyn yeast inh)
CC1(C)Cc2c(sc3nnn(Cc4ccc(Cl)cc4)c(=O)c23)CO1	TDP-43 yeast inh 12.6µM (no result: FUS suppressor)
C[C@@H](C(=O)NCCc1ccccc1)N1C(=O)N2CCc3c([nH]c4ccccc34)[C@@]2(C)C1=O	aSyn yeast inh inconclusive, TDP-43 yeast inh 35µM
COC1=C[C@H](C(=O)NCc2ccccn2)[C@@]2(C)Cc3ccccc3[C@H]2CC1=O	none (no result: aSyn yeast inh, TDP-43 yeast inh, Abeta yeast res)
CC1=C(C(=O)N(C(C)C)C(C)C)CC(CC(=O)NC2CC2)C(=O)N1Cc1ccc(C(C)(C)C)cc1 (configuration not stated)	none
CCCCNc1c(-c2ccc(OC)c(Sc3ccc(OC)cc3)c2)nc2cnccn12	FUS suppressor inconclusive, TDP-43 yeast inh 32µM
CC(c1ccccc1)N1CCn2c(nc3cc(NC(=O)NC4CCCCC4)ccc32)C1 (configuration not stated)	FUS suppressor 11.2µM
C=C(C)COc1ccc(-c2ncncc2-c2ccc(Br)cc2)c(O)c1	none
N#C/C(=C(/O)CSc1nnc(Cc2cccs2)n1C1CCCCC1)c1nc2ccccc2[nH]1	FUS suppressor 50µM
O=C(COC(=O)c1ccc2ncsc2c1)Nc1cccc(Cl)c1	TDP-43 yeast inh inconclusive (no result: FUS suppressor)
COC(=O)c1cccc(NC(=S)Nc2cccc(Cl)c2Cl)c1	TDP-43 yeast inh 18µM
Cc1ccc(S(=O)(=O)Nc2ccc3c(c2)C(=O)N([C@H](C)CO)C[C@H](C)[C@@H](CN(C)C(=O)NC2CCCCC2)OCCCC[C@@H](C)O3)cc1	FUS suppressor 16µM
Cc1cccc(C)c1NC(=O)c1ccc(-c2cc(F)ccc2F)o1	TDP-43 yeast inh 11.2µM
O=C(CSc1nc2ccc([N+](=O)[O-])cc2s1)NCC1CCCO1 (configuration not stated)	none
CCOc1ccc(CCNC(=O)c2cnc3c(-c4ccccc4)c(C)nn3c2C)cc1OCC	none (no result: aSyn yeast inh)
COc1cc(S(=O)(=O)N2CCN(C(=O)c3ccco3)CC2)c(OC)cc1C	none
COc1ccc(CC(=O)c2ccc(O)cc2O)cc1	TDP-43 yeast inh 12.6µM
CC1=C(C(=O)Nc2ccc(C)cc2Cl)C2(CCCCC2)OC1=O	TDP-43 yeast inh 11µM (no result: aSyn yeast inh)
Cc1ccc(Cl)cc1-n1ncc2c(NCc3ccc(F)cc3)ncnc21	TDP-43 yeast inh 20µM (no result: aSyn yeast inh)
COc1ccccc1CC(=O)NCCN1C(=O)C2C3C=CC(C3)C2C1=O (configuration not stated)	none (no result: aSyn yeast inh, TDP-43 yeast inh, Abeta yeast res)
Cc1ccccc1S(=O)(=O)N1CCC(c2nc3ccccc3o2)CC1	none (no result: aSyn yeast inh, TDP-43 yeast inh, Abeta yeast res)
COc1ccc(-c2noc(C3CC(=O)N(c4ccc(C)c(F)c4)C3)n2)c(OC)c1 (configuration not stated)	FUS suppressor inconclusive, TDP-43 yeast inh 12.6µM (no result: aSyn yeast inh)
CCC(C)S(=O)(=O)c1oc(-c2cccs2)nc1S(=O)(=O)c1ccccc1 (configuration not stated)	TDP-43 yeast inh 11.2µM (no result: aSyn yeast inh)
COc1ccc(N2CCN(C(c3cc4cc(C)ccc4[nH]c3=O)c3nnnn3Cc3ccccc3)CC2)cc1 (configuration not stated)	FUS suppressor 8.91µM
Cn1c(=NN=Cc2ccccc2OCCO)sc2ccccc21	TDP-43 yeast inh 12.6µM
O=C(CSc1ccc(-c2cccs2)nn1)N1CCCCCC1	TDP-43 yeast inh 17.8µM, Abeta yeast res inconclusive (no result: FUS suppressor)
CCOCC(=O)Nc1cc(C(F)(F)F)ccc1Oc1cccc(Br)c1	TDP-43 yeast inh inconclusive, Abeta yeast res inconclusive
COC(=O)c1sccc1NC(=O)Nc1ccccc1C	TDP-43 yeast inh 11µM
Nc1cc([N+](=O)[O-])ccc1Nc1ccccc1	TDP-43 yeast inh 14µM
CCCCc1ccc(NC(=O)COCC)cc1	none
CC(C)(C)NC(=O)C(c1ccccc1F)n1c(=O)c(-c2cc3ccccc3[nH]2)nc2ccccc21 (configuration not stated)	aSyn yeast inh 7.1µM, FUS suppressor inconclusive, TDP-43 yeast inh inconclusive
Cc1ccc(-c2noc(-c3ccc(N4CCOCC4)c([N+](=O)[O-])c3)n2)cc1	none (no result: aSyn yeast inh)
O=C(/C=C\c1ccccc1)Nc1ccc(NC(=O)c2ccco2)cc1	TDP-43 yeast inh 35µM
CN(Cc1ccccc1)c1nc(-c2ccc(F)cc2)cc(C(F)(F)F)n1	none
C=C(C)CSc1nc2sc(C)c(C)c2c(=O)n1C	none (no result: aSyn yeast inh, TDP-43 yeast inh, Abeta yeast res)
Cc1ccccc1-c1noc(CSc2nnc(-c3ccncc3)n2-c2ccc(F)cc2)n1	Abeta yeast res inconclusive (no result: aSyn yeast inh)
COc1ccccc1-n1c(SCC(=O)O)nc2c(sc(=S)n2-c2ccccc2C)c1=O	none
COc1cc(Cl)ccc1OCc1cc(C(=O)NCc2cc(C(C)C)no2)no1	TDP-43 yeast inh 11µM (no result: FUS suppressor)
COc1ccc(-c2nc3cc(C)c(Br)c(C)n3c2CC2CCCCC2)cc1OC	TDP-43 yeast inh 22.4µM
Clc1ccccc1OCc1nn2c(-c3ccncc3)nnc2s1	none
O=S(=O)(Nc1cccc(F)c1)c1ccc2[nH]c3c(c2c1)CCCCC3	none (no result: aSyn yeast inh)
CN1C(=O)C2CCCCN2c2ccc(C(=O)NCc3ccccc3Br)cc21 (configuration not stated)	none (no result: aSyn yeast inh)
O=C(OCn1ncc(Cl)c(Cl)c1=O)c1ccccc1Cl	TDP-43 yeast inh 5.6µM
COc1c(F)cccc1C1=CC(=O)C[C@H](c2ccc3c(c2)OCO3)C1	TDP-43 yeast inh 22.4µM
CCc1nc2ccccc2c(C(=O)OC2CCOC2=O)c1C (configuration not stated)	none
Cc1ccc(C(=O)C=Cc2ccc3c(c2)OCO3)c(C)c1	TDP-43 yeast inh inconclusive
O=C(Nc1nnc(-c2cccs2)o1)c1cccc(C(F)(F)F)c1	aSyn yeast inh 3.2µM, TDP-43 yeast inh 7.1µM, Abeta yeast res 6.3µM
COc1ccccc1NC(=O)c1c(C)nn(-c2ccccc2)c1Cl	TDP-43 yeast inh 25µM
